About 83,000 compounds went through this panel and 20% of them were active in at least one assay; those are over-represented in the sample as a whole.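 Treatment: one concentration, 48 hours, 96-well format. Scoring: percent growth, with anything below 10 considered active.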 Unmarked numbers belong to inactive results. Active and inactive are the calls of the source.
What was measured:
Assay in all cases: NCI-60 one-dose screen, 48 h (100 = growth as untreated, 0 = no growth, -100 = all killed)
Conditions in all cases: 10 µM unless noted
[1] = tested on: SK-MEL-2 melanoma
[2] = tested on: EKVX NSCLC
[3] = tested on: SN12C renal
[4] = tested on: UO-31 renal
[5] = tested on: TK-10 renal
[6] = tested on: ACHN renal
[7] = tested on: CAKI-1 renal
[8] = tested on: A498 renal
[9] = tested on: CCRF-CEM leukemia
[10] = tested on: MOLT-4 leukemia
[11] = tested on: SR leukemia
[12] = tested on: RPMI-8226 leukemia
[13] = tested on: OVCAR-8 ovarian
[14] = tested on: OVCAR-5 ovarian
[15] = tested on: OVCAR-4 ovarian
[16] = tested on: SK-OV-3 ovarian
[17] = tested on: IGROV1 ovarian
[18] = tested on: OVCAR-3 ovarian
[19] = tested on: HS 578T breast
[20] = tested on: NCI/ADR-RES ovarian

| Compound | growth [1] | growth [2] | growth [3] | growth [4] | growth [5] | growth [6] | growth [7] | growth [8] | growth [9] | growth [10] | growth [11] | growth [12] | growth [13] | growth [14] | growth [15] | growth [16] | growth [17] | growth [18] | growth [19] | growth [20] |
| --- | --- | --- | --- | --- | --- | --- | --- | --- | --- | --- | --- | --- | --- | --- | --- | --- | --- | --- | --- | --- |
| Fc1cc(Nc2ccc3c(OCCCN4CCOCC4)cccc3n2)ccc1Cl | 88.8% | 39.9% | 62.6% | 33.3% | 66.1% | 52.6% | 54.8% | 54.4% | 29.2% | 3.8% (active) | 10.7% | 4.49% (active) | 73.5% | 33.5% | 53.1% | 67.7% | 36.2% | 65.1% | 40.1% |  |
| Cn1cc(-c2nn3cc(-c4cccs4)nc3s2)c2cc(F)ccc21 | 35% | 47.7% | 36% | 35.8% | 53.7% | 43.5% | 27.8% | 7.55% (active) | 21.9% | 22.3% | 11.8% | 31.2% | 51.4% | 42.7% | 60.5% | 44.9% | 35.3% | 5.2% (active) | 1.66% (active) |  |
| COc1cccc(CNc2c3ccccc3nc3ccccc23)c1 | 67.9% | 51.8% | 37.9% | 27% | 51.7% | 19.1% | 35.7% | 3.65% (active) | 30.2% | 6.41% (active) | 8.36% (active) | 16.7% | 31.9% | 45.9% | 43.6% | 54.7% | 28.3% | 54.8% | 55.6% | 37.5% |
| NC(=O)c1cccc([C@@H]2O[C@H](CO)[C@@H](O)[C@H]2O)c1 | 103% | 99% | 94.1% | 52.1% | 55.5% | 93.1% | 80.9% | 86.6% | 11% | -1.79% (active) | 84% | -25.7% (active) | 9.76% (active) | 102% | -20.6% (active) | 28.7% | 110% | 70.6% | 5.46% (active) | 23.8% |
| N#Cc1ccc(O)c(C2=NCC(Cc3ccccc3)O2)c1 (stereo unspecified) | 38.8% | 45% | 51.9% | 22% | 51.4% | 38.6% | 12.9% | 84.9% | 33.6% | 46.6% | 60.8% | 55.3% | 37% | 79.7% | 22.3% | 50.9% | 43.2% | 16.1% | 90.7% | 0.317% (active) |
| CC1=C(C(=O)Nc2nc(-c3ccc(Cl)cc3)cs2)[C@H](c2ccc(O)cc2)NC(=O)N1 | 106% | 94.1% | 107% | 78.3% | 103% | 105% | 91% | 99.4% | 116% | 94.2% | 113% | 109% | 105% | 106% | 98.6% | 111% | 97.8% | 95.8% | 106% |  |
| CCN1C(=O)N(CC)C2Nn3c(s/c(=C\c4ccccc4Br)c3=O)=NC21 (stereo unspecified) | 48.5% | 44.4% | 35.4% | 55% | 81.5% | 30.5% | 21.5% | -0.799% (active) | 15.2% | 23.2% | 15.7% | 35.4% | 15.4% | 28.9% | 47.5% | 44.7% | 25.7% | -7.24% (active) | 11.4% |  |
| Nn1c(=O)c(=O)[nH]c2c(cnn2-c2ccccc2)c1=O | 122% | 98.9% | 105% | 82.2% | 109% | 105% | 94.3% | 113% | 108% | 101% | 94.5% | 103% | 97.3% | 108% | 118% | 102% | 118% | 107% | 111% |  |
| CNC(=O)c1cc(Oc2ccc3c(c2)sc2nc(-c4ccc(OC)cc4)cn23)ccn1 | 44.2% | 52.7% | 69.7% | 52.2% | 21.1% | 83.8% | 85.5% | 16.9% | 66.9% | 76.6% | 38% | 20.2% | 52.4% | 36% | 65.8% | 16.8% | 83.3% | 4.08% (active) | 76.8% |  |
| Cc1nc2c(=O)nc3s/c(=C\c4ccco4)c(=O)n3c2nc1C | 109% | 91.8% | 97.8% | 73.1% | 92.9% | 99.2% | 88.4% | 50.9% | 108% | 106% | 94.2% | 116% | 96.1% | 101% | 101% | 102% | 93.4% | 105% | -95.1% (active) |  |
| COc1cc2c(cc1OCCCCN1CCN(C(=S)SCCC(C#N)(c3ccccc3)c3ccccc3)CC1)N=C[C@@H]1CCCN1C2=O | -95.1% (active) | -94.8% (active) | -57.4% (active) | 10.8% | -79.6% (active) | -68.8% (active) | -64.7% (active) | -95% (active) | -20.2% (active) | -13.2% (active) | -44.1% (active) | -18% (active) | 15.9% | -17.1% (active) | -11.8% (active) | -7.37% (active) | -76.6% (active) | -85.9% (active) | -11.7% (active) | 13.9% |
| Cn1c2c(c3ccc(Cl)c(Cl)c31)C(C#N)C(C)(C)NC2=O (stereo unspecified) | 45.2% | 84.9% | 93.6% | 110% | 82.3% | 80.1% | 63.4% | -14.9% (active) | 87.9% | 59.4% | 66% | 72.1% | 95.1% | 77.7% | 89.6% | 105% | -5.28% (active) | 71.3% | 34.1% |  |
| C=C(C)[C@@H]1CC[C@]2(C(N)=O)CC[C@]3(C)[C@H](CC[C@@H]4[C@@]5(C)CC[C@H](OCCC#N)C(C)(C)[C@@H]5CC[C@]43C)[C@@H]12 | 92.5% | 90.4% | 78.5% | 75.8% | 117% | 74.1% | 64.5% | 116% | 78.9% | 70% | 72.7% | 73.2% | 86.9% | 76.3% | 93.2% | 79.5% | 90% | 110% | 88.3% |  |
| c1nc2ccc(-c3cc4ccc5[nH]ncc5c4c4c3CCCC4)cc2[nH]1 | 43% | 93% | 76.4% | 92.9% | 61.7% | 52.2% | 54% | 49.9% | 31% | 33.8% | 8.69% (active) | 58.1% | 78.5% | 69.3% | 88% | 50.2% | 36% | 89.5% | 65.2% | 110% |
| O=C(CCCCCNC(=O)c1cc(=O)c(O)co1)Nc1ccccc1 | 105% | 98.1% | 110% | 83.9% | 93.6% | 102% | 95.3% | 96% | 95.1% | 106% | 101% | 95.7% | 104% | 102% | 110% | 118% | 106% | 109% | 108% | 102% |
| [2H]C([2H])([2H])Oc1ccc(F)cc1/C=C/C(=O)/C=C(/C=C/c1cc(F)ccc1OC([2H])([2H])[2H])OB(F)F | 94.2% | 99.7% | 67.4% | 53.9% | 96.9% | 54.5% | 74.1% | 111% | 1.24% (active) | 4.82% (active) | 22.7% | 10.7% | 19.2% | 107% | 74.7% | 107% | 87.4% | 42.1% | 91.9% | 76.5% |
